Compounds with a hit are over-represented: about 7.9% of the library has one in this group of screens.
MCF10A rerep: induces DNA re-replication in MCF 10a normal breast cells. 2.9% of 350,000 active. AID 624296. MCF 10A DNA re-replication, Hoechst nuclear intensity, 48 h. Potency, µM (doses to about 46.1 µM), for inactives: top-dose activity, positive = re-replication, most hits filed as activators; also: % of control where 0% means no effect; nearly all actives have a fitted effect of over 50% in size
HT1080NT lethal: kills 2HG-producing HT-1080-NT fibrosarcoma cells; Potency, µM (highest dose often 46.1 µM), for the others: top-dose activity, negative = less viability, usual class: cytotoxic; 1.6% of 360,000 active; HT-1080-NT fibrosarcoma viability, CellTiter-Glo ATP luminescence, 48 h; AID 686970;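 also: NT is the 2HG producing partner of a matched IDH1 knockdown line; 0% = DMSO-treated cells and -100% = media-only wells without cells; nearly all actives have a fitted effect of over 55% in size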
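Toxicity toward the 2HG-producing NT line was scored as %Activity, normalised to DMSO and no-cell wells, from CellTiter-Glo luminescence after 48 hours' treatment.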
KB-V1 cytotox: KB-V1 MDR subline cytotoxicity; 3.4% of 400,000 active; Potency, µM (highest dose often 46.1 µM), hits mostly cytotoxic; AID 1347076; KB-V1 MDR cells viability, CellTiter-Glo, 72 h; also: % is scaled to controls: 0 for no effect and ±100 for the full control effect; nearly all actives have a fitted effect of over 60% in size
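Drug-selected KB-V1 cells, grown in DMEM lacking phenol red with 10% FBS, receive compound titrations; after three days at 37 degrees C, surviving cell ATP is quantified by CellTiter-Glo luminescence and responses normalized and curve-fitted.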
SW480 rereplic: inducers of DNA re-replication in SW480 colon cancer cells; AID 624297; Potency, µM (doses to about 46.1 µM), without a hit: top-dose re-replication activation, usual class: activators; 1.8% of 340,000 active; SW480 DNA re-replication, Hoechst DNA content imaging, 48 h; also: % of control where 0% means no effect; nearly all actives have a fitted effect of over 55% in size
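First, 250 cells per well were seeded. Next, compound or vehicle (23 nL) was pinned in, plates sat 48 hr at 37 C. Finally Hoechst was added for 40 min before fluorescence scanning.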
HT1080 IDH1KD tx: HT-1080 IDH1 knockdown cell toxicity (counter line); HT-1080 IDH1 knockdown viability, ATP luminescence, 48 h; Potency, µM (top dose mostly 46.1 µM), for inactives: top-dose activity, negative = toxicity, most hits filed as cytotoxic; 2% of 360,000 active; AID 686971;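 also: 0% = DMSO wells and -100% = cell-free medium wells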
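In this qHTS, HT-1080 cells depleted of IDH1 are exposed for 48 h at 37 °C to compound titrations. Toxicity is scored from CellTiter-Glo luminescence, with DMSO as full viability and medium alone as none.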
KB-3-1 tox: KB-3-1 parental cell cytotoxicity | KB-3-1 viability, CellTiter-Glo ATP luminescence, 72 h | Potency, µM (titrated, usually from 46.1 µM), actives largely listed as cytotoxic | 1.4% of 400,000 active; also: % is scaled to controls: 0 for no effect and ±100 for the full control effect; nearly all actives have a fitted effect of over 60% in size
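KB-3-1 cells, DMEM (no phenol red) + 10% FBS; compound by pin transfer, 72 h, 37 °C. Readout: CellTiter-Glo luminescence after 10 min. Data normalized, curve-fitted.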
* hit, by the source's call; i = inactive; ? = inconclusive; · = not tested or not shown. Calls follow the shape of the dose curve; as a rule, active = well fitted curve in the direction sought with a large enough effect; inconclusive = small, poorly fitted or top-dose-only effect, or another doubt; inactive = no such curve, though single readings can be large; an effect the other way counts as inactive or inconclusive. Potency is read from the fitted curve at half-maximal effect.

SMILES	MCF10A rerep	HT1080NT lethal	KB-V1 cytotox	SW480 rereplic	HT1080 IDH1KD tx	KB-3-1 tox
Cc1ccc(C)c(SCC(=O)Nc2cccnc2Cl)c1	1.6µM*	1%	i	-16%	0%	i
N=C1/C(=C/c2cccs2)C(=O)N=C2SN=C(SCc3ccccc3)N12	?	-2%	23µM*	-5%	-10%	?
COc1ccc(CC(=O)Nc2cccc(-c3ccc4nncn4n3)c2)cc1OC	17%	-7%	i	-23%	?	?
COc1cc(C(=O)NCC(=O)NCCN2C(=O)S/C(=C\c3ccccc3Cl)C2=O)cc(OC)c1OC	-1%	-2%	i	-3%	-9%	?
CCC(=O)N1Cc2cc(C(=O)NCC(F)(F)F)nc(-c3cccc(-c4cncnc4)c3)c2[C@H]1CCO	·	4%	i	·	15%	i
COc1ccc(-n2nnnc2SCC(=O)Nc2nc3c(s2)CCCC3)cc1	16%	-21%	i	-6%	18µM*	i
Cn1c(C=O)c(-c2ccc3c(c2)OCCO3)c2ccccc21	16µM*	-10%	i	4%	-1%	i
CCOc1ccccc1N1CCN(CC(=O)Nc2nc(C)c(C(=O)N(C)C)s2)CC1	1%	-4%	i	-2%	15%	?
CCn1cc(C(=O)Nc2ccc(C)cc2[N+](=O)[O-])c(C)n1	0%	16%	i	-9%	13%	i
C[C@@]12C(=O)Nc3cc(F)ccc3C(=O)N1[C@H]1c3ccccc3OC[C@@H]1[C@@H]2c1ccccc1	29%	-24%	i	2%	?	i
COc1ccc(NC2=Nc3cccc4cccc2c34)cc1OC	0%	-31%	?	-2%	-1%	i
O=C(c1ccccc1)N1CCCC(C(=O)N2CCCCCC2)C1 (stereo not given)	0%	-2%	21µM*	-10%	-7%	i
O/N=C(/C[n+]1cccc(Br)c1)c1ccc2ccccc2c1	·	·	i	·	·	i
COc1ccc(CCNc2nc3c(c(=O)n(C)c(=O)n3C)n2C)cc1OC	6%	4%	15µM*	-3%	12%	i
CS(=O)(=O)c1ccc(C(=O)N2CCN(Cc3ccccc3)CC2)cc1	3%	14%	i	-3%	0%	i
CCN(CC)CCOC(=O)c1ccc(NC(=O)c2cn(-c3ccccc3)nc2-c2cccs2)cc1	21µM*	21µM*	i	-8%	?	i
COCc1ccc([C@@H]2C[C@H]3CN(Cc4cccc(Cl)c4)C(=O)[C@]34CCCN24)o1	-1%	8%	i	-2%	6%	i
COc1cccc(CN2C(=O)[C@H]3Cc4c([nH]c5ccccc45)C(C)(C)N3C2=O)c1	?	·	16µM*	0%	·	i
O=C(NC12CC3CC(CC(C3)C1)C2)c1ccc(-c2ccccc2Cl)o1	16µM*	?	i	9%	?	?
Cc1cccn2c(=O)c3cc(C(=O)NC4CCCC4)c(=N)n(CC4CCCO4)c3nc12 (stereo not given)	9.2µM*	-3%	?	?	6%	?
O=C1C(NS(=O)(=O)c2cccs2)=C(N2CCOCC2)C(=O)c2ccccc21	-4%	?	i	-6%	?	i
CCCOc1ccc(N2C(=O)C3C(C(C)C)NC4(C(=O)c5ccccc5C4=O)C3C2=O)cc1 (stereo not given)	9%	11%	i	-6%	-3%	i
COc1ccc(NC(=O)CN2CCC(C(=O)c3ccc(C)cc3)CC2)c(OC)c1	?	8%	i	-44%	4%	i
O=c1c2ccccc2nc(/C=C/c2cccc3ccccc23)n1-c1ccc(F)cc1F	·	·	i	·	·	i
COc1cccc(-c2cc(C(F)(F)F)n3ncc(S(=O)(=O)c4ccccc4)c3n2)c1	7.3µM*	9%	i	8.2µM*	6%	i
